Laboratory results: PubChem BioAssay (EPA / NIEHS)
Where “and” joins values, the source holds several entries; their conditions need not be identical. Equal values may be shown once. Results filed as inconclusive are left out. Where a structure was tested more than once in an assay, its records may differ in their call. Calls of active or inactive are those of the source. Rule for the calls, unless noted: active = hit-call score of the fitted dose curve at least 0.9, where 1 is the maximum; inactive = score below 0.9.

Target: human Retinoid X Receptor beta (RXRb), RXRB (gene 6257) (UniProt P28702)
Assay: ATG_RXRb_TRANS: Attagene TRANS-FACTORIAL HepG2 Assay for human Retinoid X Receptor beta (RXRb) (AID 2283013; active = hit-call score of the fitted dose curve at least 0.9, where 1 is the maximum)
Settings: not given
Method in brief: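 HepG2 cells were transiently transfected with multiplexed GAL4-UAS reporters and a chimeric RXRb-Gal4 construct, then exposed for 24 h. Reporter mRNA was quantified by RT-PCR, FAM labeling, HpaI digestion and capillary electrophoresis; gain of signal was scored against DMSO.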

human Retinoid X Receptor beta (RXRb), RXRB (gene 6257), sequence (P28702 whole entry, looked up): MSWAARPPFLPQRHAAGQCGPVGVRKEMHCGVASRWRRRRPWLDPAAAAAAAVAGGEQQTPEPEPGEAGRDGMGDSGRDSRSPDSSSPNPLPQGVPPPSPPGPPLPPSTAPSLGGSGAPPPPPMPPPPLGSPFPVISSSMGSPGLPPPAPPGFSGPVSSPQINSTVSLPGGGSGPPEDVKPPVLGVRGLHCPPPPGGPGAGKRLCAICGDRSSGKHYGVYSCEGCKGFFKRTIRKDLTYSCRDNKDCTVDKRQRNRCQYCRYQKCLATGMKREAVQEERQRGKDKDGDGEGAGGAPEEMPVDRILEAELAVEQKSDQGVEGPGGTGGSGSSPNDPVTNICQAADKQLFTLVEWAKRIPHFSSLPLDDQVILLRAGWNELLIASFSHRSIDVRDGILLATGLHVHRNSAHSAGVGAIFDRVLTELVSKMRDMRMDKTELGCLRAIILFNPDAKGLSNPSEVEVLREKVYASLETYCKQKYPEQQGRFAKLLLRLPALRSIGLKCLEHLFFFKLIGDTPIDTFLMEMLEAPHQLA
E-selectin (Homo sapiens), sequence (P16581 whole entry, looked up): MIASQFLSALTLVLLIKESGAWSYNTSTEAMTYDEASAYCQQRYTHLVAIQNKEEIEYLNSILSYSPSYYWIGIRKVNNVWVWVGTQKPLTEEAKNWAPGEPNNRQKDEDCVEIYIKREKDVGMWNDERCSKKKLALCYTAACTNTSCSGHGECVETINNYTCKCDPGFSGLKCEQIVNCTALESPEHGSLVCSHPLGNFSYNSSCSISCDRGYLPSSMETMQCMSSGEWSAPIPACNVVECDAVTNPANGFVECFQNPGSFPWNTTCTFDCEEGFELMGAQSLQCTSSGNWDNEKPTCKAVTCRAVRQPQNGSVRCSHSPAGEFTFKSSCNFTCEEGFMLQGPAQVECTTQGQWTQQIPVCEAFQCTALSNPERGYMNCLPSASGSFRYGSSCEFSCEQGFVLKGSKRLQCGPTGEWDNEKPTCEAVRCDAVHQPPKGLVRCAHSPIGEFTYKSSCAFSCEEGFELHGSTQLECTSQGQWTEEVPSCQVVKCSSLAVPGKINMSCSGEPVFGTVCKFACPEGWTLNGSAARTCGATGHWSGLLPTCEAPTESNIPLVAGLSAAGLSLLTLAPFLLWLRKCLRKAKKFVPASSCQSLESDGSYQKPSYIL

| Structure (SMILES) | outcome |
| --- | --- |
| C=C(C)C(=O)OCCC(C)OC(=O)C(=C)C (stereo unspecified) | inactive |
| CC(C)Cc1ccc(C(C)C(=O)O)cc1 (stereo unspecified) | inactive |
| Nc1ccc(O)c(N)c1 | inactive |
| CCC(C)(C)C1CCC(OC)CC1 (stereo unspecified) | inactive |
| OCCCO | inactive |

Target: human Thyroid Receptor alpha (THRa1), THRA (gene 7067) (UniProt P10827)
Assay: ATG_THRa1_TRANS: Attagene TRANS-FACTORIAL HepG2 Assay for human Thyroid Receptor alpha (THRa1) (AID 2283014; active = hit-call score of the fitted dose curve at least 0.9, where 1 is the maximum)
Settings: not given
Method in brief: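 HepG2 cells transiently transfected with chimeric NR-Gal4 and GAL4-UAS reporter units, dosed 24 h. Reporter mRNA quantified by RT-PCR, fluorescent labeling, HpaI digestion and capillary electrophoresis; gain-of-signal fit versus DMSO.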

human Thyroid Receptor alpha (THRa1), THRA (gene 7067), sequence (P10827 whole entry, looked up): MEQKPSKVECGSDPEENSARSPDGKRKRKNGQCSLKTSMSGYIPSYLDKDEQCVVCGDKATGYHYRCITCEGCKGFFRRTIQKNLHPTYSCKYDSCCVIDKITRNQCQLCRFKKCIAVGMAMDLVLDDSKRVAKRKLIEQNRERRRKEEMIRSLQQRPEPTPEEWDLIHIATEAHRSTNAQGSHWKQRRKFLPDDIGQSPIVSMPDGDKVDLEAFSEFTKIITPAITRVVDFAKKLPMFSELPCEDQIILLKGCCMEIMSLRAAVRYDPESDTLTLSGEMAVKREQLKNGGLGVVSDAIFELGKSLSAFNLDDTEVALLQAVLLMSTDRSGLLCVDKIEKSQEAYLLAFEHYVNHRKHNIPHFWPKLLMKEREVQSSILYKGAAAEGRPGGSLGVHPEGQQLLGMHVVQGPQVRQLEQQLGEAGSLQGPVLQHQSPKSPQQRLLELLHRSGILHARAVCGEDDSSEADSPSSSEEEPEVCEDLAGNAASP

| Structure (SMILES) | outcome |
| --- | --- |
| CC1(C)[C@H](C=C(Cl)Cl)[C@H]1C(=O)OCc1cccc(Oc2ccccc2)c1 | inactive |
| CC1COC(=O)O1 (stereo unspecified) | inactive |
| c1ccc(Sc2ccccc2)cc1 | inactive |
| CCCCCc1cccc(=O)o1 | inactive |
| COc1ccc2[nH]cc(CCNC(C)=O)c2c1 | inactive |
| CCCCCCCCCCOC(=O)c1ccccc1C(=O)OCCCCCCCC | inactive |
| CC(=O)CC(C)(C)C1CCCCC1 | inactive |
| [Na+] | inactive |
| C=CC(=O)OCC(CO)(COC(=O)C=C)COC(=O)C=C | inactive |
| C=C(C)CCCC(C)CCO (stereo unspecified) | inactive |
| CCCCCCCCCCCCN1CCOCC1 | inactive |
| C=CC(=O)OCCCCCC | inactive |
| O=C(O)c1ccc(C(=O)O)c(C(=O)O)c1 | inactive |
| Cc1ccncc1 | inactive |
| O=[N+]([O-])c1cc(N(CCO)CCO)ccc1NCCO | inactive |
| [Cl][Dy]([Cl])[Cl] | inactive |
| CC(=O)c1cccnc1 | inactive |
| CCOC(=O)CC1(C)OCC(C)O1 (stereo unspecified) | inactive |
| C=CC(O)CCCCC (stereo unspecified) | inactive |
| CCC(CC)CO | inactive |
| CC/C=C\C#N | inactive |
| CC(C)Cc1ccc(C(C)C(=O)O)cc1 (stereo unspecified) | inactive |
| CCCCCCCC(=O)N(C)C | inactive |
| Nc1ccc(O)c(N)c1 | inactive |
| CCC(C)(C)C1CCC(OC)CC1 (stereo unspecified) | inactive |
| Cc1cccc(C)c1 | inactive |
| C1COCO1 | inactive |
| OCCCO | inactive |

Read-out: E-selectin (Homo sapiens) (UniProt P16581)
Assay: BSK_3C_Eselectin: BioMAP Diversity Plus: 3C Assay for Eselectin Biomarker Activity (AID 2283015);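 for outcome: cell surface E-selectin protein quantified by ELISA 24 h after dosing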
Settings: primary human endothelial cells (HUVEC); actives raise or lower the signal
Method in brief: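 Primary human umbilical vein endothelial cells (3C system), read 24 h after compound addition; E-selectin measured by ELISA. Bidirectional curve fitting against DMSO baseline; cytotoxicity by parallel SRB total-protein staining.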

| Structure (SMILES) | outcome | AC50 |
| --- | --- | --- |
| CC1(C)[C@H](C=C(Cl)Cl)[C@H]1C(=O)OCc1cccc(Oc2ccccc2)c1 | inactive |  |
| c1ccc(Sc2ccccc2)cc1 |  | 29.9 µM (active) |
| CC(C)(C)c1cccc(O)c1 | inactive |  |
| C=CC(=O)OCC(CO)(COC(=O)C=C)COC(=O)C=C |  | 0.269 µM (active) |
| C=C(F)C(=O)OC(C(F)(F)F)C(F)(F)F | inactive |  |
| C=C(C)C(=O)OCCC(F)(F)C(F)(F)C(F)(F)C(F)(F)C(F)(F)C(F)(F)C(F)(F)C(F)(F)F | inactive |  |
| CC(=O)c1ccc(C)cc1 | inactive |  |
| O=C(O)C(F)(F)C(F)(F)C(F)(F)C(F)(F)C(F)(F)C(F)(F)C(F)(F)C(F)F | inactive |  |
| O=C(O)C(F)(F)OC(F)(F)C(F)(F)OC(F)(F)C(F)(F)C(F)(F)C(F)(F)F | inactive |  |
| OCC(F)(OC(F)(F)C(F)(OC(F)(F)C(F)(F)C(F)(F)F)C(F)(F)F)C(F)(F)F (stereo unspecified) |  | 3.09 µM (active) and 3.33 µM (active) |
| CC(C)Cc1ccc(C(C)C(=O)O)cc1 (stereo unspecified) | inactive |  |
| O=S(=O)(O)C(F)(F)C(F)(F)OC(F)(F)C(F)(F)F | inactive |  |

Read-out: Monocyte Chemoattractant Protein-1 (MCP1), CCL2 (gene 6347)
Assay: BSK_3C_MCP1: BioMAP Diversity Plus: 3C Assay for Monocyte Chemoattractant Protein-1 (MCP1) Biomarker Activity (AID 2283017)
Settings: primary human endothelial cells (HUVEC); actives raise or lower the signal
Method in brief: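 Human umbilical vein endothelial cells (3C system) exposed to chemicals for 24 h; MCP-1 quantified by ELISA against the DMSO baseline with bidirectional fitting, and parallel SRB staining used to assess cytotoxicity.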

| Structure (SMILES) | outcome | AC50 |
| --- | --- | --- |
| CC1(C)[C@H](C=C(Cl)Cl)[C@H]1C(=O)OCc1cccc(Oc2ccccc2)c1 | inactive |  |
| c1ccc(Sc2ccccc2)cc1 |  | 29.1 µM (active) |
| CC(C)(C)c1cccc(O)c1 | inactive |  |
| C=CC(=O)OCC(CO)(COC(=O)C=C)COC(=O)C=C |  | 0.185 µM (active) |
| C=C(F)C(=O)OC(C(F)(F)F)C(F)(F)F | inactive |  |
| C=C(C)C(=O)OCCC(F)(F)C(F)(F)C(F)(F)C(F)(F)C(F)(F)C(F)(F)C(F)(F)C(F)(F)F | inactive |  |
| CC(=O)c1ccc(C)cc1 | inactive |  |
| O=C(O)C(F)(F)C(F)(F)C(F)(F)C(F)(F)C(F)(F)C(F)(F)C(F)(F)C(F)F | inactive |  |
| O=C(O)C(F)(F)OC(F)(F)C(F)(F)OC(F)(F)C(F)(F)C(F)(F)C(F)(F)F | inactive |  |
| OCC(F)(OC(F)(F)C(F)(OC(F)(F)C(F)(F)C(F)(F)F)C(F)(F)F)C(F)(F)F (stereo unspecified) | inactive | 4.24 µM (active) |
| CC(C)Cc1ccc(C(C)C(=O)O)cc1 (stereo unspecified) | inactive |  |
| O=S(=O)(O)C(F)(F)C(F)(F)OC(F)(F)C(F)(F)F | inactive |  |

Read-out: Monocyte Chemoattractant Protein-1 (MCP1), CCL2 (gene 6347)
Assay: BSK_4H_MCP1: BioMAP Diversity Plus: 4H Assay for Monocyte Chemoattractant Protein-1 (MCP1) Biomarker Activity (AID 2283018)
Settings: primary human endothelial cells (HUVEC); actives raise or lower the signal
Method in brief: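 Human umbilical vein endothelial cells (4H system) exposed to chemicals for 24 h in 96-well format. MCP-1 measured by ELISA; bidirectional fitting against DMSO, with SRB total-protein staining in parallel cultures for cytotoxicity.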

| Structure (SMILES) | outcome | AC50 |
| --- | --- | --- |
| CC1(C)[C@H](C=C(Cl)Cl)[C@H]1C(=O)OCc1cccc(Oc2ccccc2)c1 | inactive |  |
| c1ccc(Sc2ccccc2)cc1 |  | 20 µM (active) |
| CC(C)(C)c1cccc(O)c1 | inactive |  |
| C=CC(=O)OCC(CO)(COC(=O)C=C)COC(=O)C=C |  | 0.333 µM (active) |
| C=C(F)C(=O)OC(C(F)(F)F)C(F)(F)F | inactive |  |
| C=C(C)C(=O)OCCC(F)(F)C(F)(F)C(F)(F)C(F)(F)C(F)(F)C(F)(F)C(F)(F)C(F)(F)F | inactive |  |
| CC(=O)c1ccc(C)cc1 | inactive |  |
| O=C(O)C(F)(F)C(F)(F)C(F)(F)C(F)(F)C(F)(F)C(F)(F)C(F)(F)C(F)F | inactive |  |
| O=C(O)C(F)(F)OC(F)(F)C(F)(F)OC(F)(F)C(F)(F)C(F)(F)C(F)(F)F | inactive |  |
| OCC(F)(OC(F)(F)C(F)(OC(F)(F)C(F)(F)C(F)(F)F)C(F)(F)F)C(F)(F)F (stereo unspecified) | inactive | 3.33 µM (active) |
| CC(C)Cc1ccc(C(C)C(=O)O)cc1 (stereo unspecified) | inactive |  |
| O=S(=O)(O)C(F)(F)C(F)(F)OC(F)(F)C(F)(F)F | inactive |  |
